The results in this text go back to PubChem BioAssay (NCATS).

Test [1] in a line: Primary qHTS for inhibitors of nuclear receptor binding SET domain protein 2 (NSD2) in an RCH-ACV wild type WT cells (2C) (AID 1645877; note: nearly all actives have a fitted effect of over 70% in size; note: potency is the fitted concentration of half-maximal effect; for activity change, negative = cell killing: % is set by controls: 0 for no effect and ±100 for the full control effect). (In general: qHTS replaces the single test concentration by a dilution series.)
For test [2], the target named is Glutathione peroxidase 1 (Homo sapiens) (UniProt P07203). Description: Primary qHTS Assay for Inhibitors of Recombinant Selenoprotein Glutathione Peroxidase 1 (GPX1) (AID 1845191). For activity, negative = inhibition: % is set by controls: 0 for no effect and ±100 for the full control effect. Note: nearly all actives have a fitted effect of over 65% in size. The method, boiled down: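 Recombinant GPX1 (10 nM final) was preincubated with compound for 30 min at room temperature, then reacted with 1 mM GSH, 0.5 mM CHP, 0.5 mM NADPH and 100 nM glutathione reductase; NADPH fluorescence (340/450 nm) was read at 0 and 15 min.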
Chain of Glutathione peroxidase 1 (Homo sapiens) (P07203 whole entry, looked up): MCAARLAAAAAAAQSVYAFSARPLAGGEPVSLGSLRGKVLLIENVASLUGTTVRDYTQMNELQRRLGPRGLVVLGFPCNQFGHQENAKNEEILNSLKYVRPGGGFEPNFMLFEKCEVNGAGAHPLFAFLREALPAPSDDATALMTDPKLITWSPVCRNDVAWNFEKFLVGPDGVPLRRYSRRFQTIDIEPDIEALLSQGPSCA

The target of test [3] is Phospholipid hydroperoxide glutathione peroxidase GPX4 (Homo sapiens) (UniProt P36969). Description: Primary qHTS Assay for Inhibitors of Recombinant Selenoprotein Glutathione Peroxidase 4 (GPX4) (AID 1845192). For activity change, negative = inhibition: series mostly up to about 50 µM; % is set by controls: 0 for no effect and ±100 for the full control effect. Note: nearly all actives have a fitted effect of over 65% in size. The method, boiled down:
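GR-coupled readout: 100 nM GR, 1 mM GSH, 0.5 mM NADPH; NADPH fluorescence (ex 340/em 450 nm) read at t=0 and after 15 min RT. GPX4 200 nM, preincubated 30 min with compound; substrate 0.5 mM CHP.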

Test [4] concerns the target Luciferin 4-monooxygenase (Photinus pyralis) (UniProt P08659). Description: Primary firefly luciferase (FLuc) qHTS assay for identification of artifact compounds. (AID 1845220).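 For activity change, negative = inhibition: series mostly up to about 54 µM; plate controls were DMSO vehicle for no effect and no enzyme for full effect.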 Note: nearly all actives have a fitted effect of over 60% in size. The method in brief:
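Reaction readout was CCD-imaged luminescence, taken 5 min after adding 10 nM purified firefly enzyme to compound-treated wells holding 10 uM luciferin and ATP in pH 7.6 buffer.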

Test [5] is described as follows: Primary fluorescence-based thiol-reactive (MSTI) qHTS assay for identification of artifact compounds. (AID 1845221).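 For activity change, negative = thiol reactive: series mostly up to about 54 µM; thiol-reactive compounds lower the probe fluorescence signal.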 Note: nearly all actives have a fitted effect of over 65% in size. Note: potency is the fitted concentration of half-maximal effect. The method in brief:
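First, 4 uM MSTI in 2% DMSO/PBS pH 7.4 was dispensed; next, compounds were added; then plates sat 1 h at room temperature without light. Finally, emission at 598 nm was recorded.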

In test [6] the test system is Nanoluciferase (engineered Oplophorus gracilirostris luciferase). Briefly: Primary Nanoluciferase (NLuc) qHTS assay for identification of artifact compounds. (AID 1845222).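 Note: NLuc secreted into diluted conditioned medium of S16 cells; series mostly up to about 54 µM; 0% = DMSO and -100% = no enzyme.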 The method, boiled down: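 Concentration-response data were obtained by luminescence after 5 min with Nano-Glo substrate at 1:100. The enzyme was diluted S16 NLuc-expressing cell medium, preincubated with compound for 15 min at RT. Curves were fitted with a 4-parameter Hill model.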

A short description of test [7]: Primary redox qHTS assay for identification of artifact compounds. (AID 1845223).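 For redox activity (% of DA3003): 0% = DMSO and 100% = reference compound.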 Note: potency is the fitted concentration of half-maximal effect. The method in brief:
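Amplex Red (25 uM) and HRP (250 mU/mL) in HBSS, with compounds for 15 min, then 250 uM DTT for 30 min, room temperature, dark. Fluorescence 525/598 nm read; normalized to DMSO and 10 uM DA3003; Hill fit.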

The structures appear in SMILES notation. A number with no mark means an inactive call. Results filed as inconclusive are left out. The source made the active and inactive calls. Calls come from the whole dose curve; as a rule, active = well fitted curve in the direction sought with a large enough effect; inconclusive = small, poorly fitted or top-dose-only effect, or another doubt; inactive = no such curve, though single readings can be large; an effect the other way counts as inactive or inconclusive.

Chain of Phospholipid hydroperoxide glutathione peroxidase GPX4 (Homo sapiens) (P36969 whole entry, looked up): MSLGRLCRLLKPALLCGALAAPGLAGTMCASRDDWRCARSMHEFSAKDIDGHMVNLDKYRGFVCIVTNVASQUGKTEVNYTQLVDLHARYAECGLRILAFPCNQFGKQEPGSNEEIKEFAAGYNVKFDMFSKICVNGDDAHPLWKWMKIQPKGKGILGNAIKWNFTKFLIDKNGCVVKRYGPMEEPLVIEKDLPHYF

As for `C[C@@H]1C(=O)O[C@H]2C[C@]34[C@H]5C[C@@H](C(C)(C)C)[C@]36[C@@H](OC(=O)[C@H]6O)O[C@]4(C(=O)O5)[C@]21O`, the Potency result in test [1], in test [2], in test [3], in test [4], in test [5] and in test [6] was “inactive” in each case. In addition, the Potency result in test [7] is “inactive”.
On to `C=C(C(=O)O)C1CCC2(C)CCCC(C)(O)C2C1` (centres undefined), for which the Potency entry in test [1], in test [2], in test [3], in test [4], in test [6] and in test [7] was “inactive” each time. The Potency in test [5] was 21.2 µM (active).
On to `CC(=O)C1=CCC2C3CCC4CC(O[C@@H]5O[C@H](CO)[C@@H](O[C@@H]6O[C@@H](C)[C@H](O)[C@@H](O)[C@H]6O)[C@H](O)[C@H]5O[C@@H]5O[C@H](CO)[C@@H](O)[C@H](O)[C@H]5O)CCC4(C)C3CCC12C` (some centres undefined), for which the Potency result in test [1], in test [2], in test [3], in test [4], in test [5] and in test [6] was “inactive” each time. Besides, in test [7], the Potency result was “inactive”.
For `CC(C)(O[C@@H]1O[C@H](CO)[C@@H](O)[C@H](O)[C@H]1O)C(OC(=O)/C=C\c1ccc(O)cc1)C(=O)OCc1ccc(O[C@@H]2O[C@H](CO)[C@@H](O)[C@H](O)[C@H]2O)cc1` (some centres undefined), the Potency result in test [1], in test [2], in test [3], in test [4], in test [5] and in test [6] was “inactive” throughout. In addition, the Potency result in test [7] is “inactive”.
With `C=CC(=O)N1CCN(C(=O)CNc2cc(I)c(Cl)cc2O)CC1`, the Potency in test [1] is 5.15 µM (active); in test [5], 8.44 µM (active). Besides, the Potency result in test [2], in test [3], in test [4], in test [6] and in test [7] was “inactive” throughout.
`O=C(Nc1ccc(S(=O)(=O)Nc2ccccc2Cl)c(Cl)c1)c1ccccn1`: the Potency entry in test [1], in test [2], in test [3], in test [4], in test [5] and in test [6] was “inactive” in each case. The Potency result in test [7] was “inactive”.
`C=C[C@@](C)(O)CC/C=C(\C)C(=O)O[C@@H]1[C@@H]2O[C@]2(C)[C@H]2[C@H](O[C@@H]3O[C@H](CO)[C@@H](O)[C@H](O)[C@H]3O)OC=C[C@@]12O`: the Potency result in test [1], in test [2], in test [3], in test [4], in test [5] and in test [6] was “inactive” in each case. In addition, the Potency entry in test [7] was “inactive”.
Consider `C=CC(C)(O)CC[C@H]1C(=C)CCC2[C@](C)(C(=O)O)CCC[C@@]21C` (some centres undefined), for which the Potency entry in test [1], in test [2], in test [3], in test [4], in test [5] and in test [6] was “inactive” each time. Besides, the Potency entry in test [7] is “inactive”.
For the molecule `CC(=O)O[C@@H]1[C@@H](O)[C@H](C)O[C@@H](O[C@H]2[C@@H]3C=CO[C@@H](O[C@@H]4O[C@H](CO)[C@@H](O)[C@H](O)[C@H]4O)[C@@H]3[C@@]3(CO)O[C@@H]23)[C@@H]1OC(=O)/C=C/c1ccccc1`, the Potency entry in test [1], in test [2], in test [3], in test [4], in test [5] and in test [6] was “inactive” in each case. Moreover, in test [7], the Potency result was “inactive”.
`Cc1c(NC(=O)c2cc(C(N)=O)nc3cc(F)ccc23)c(C(F)(F)F)nn1Cc1ccc(C#N)cc1`: the Potency result in test [1], in test [2], in test [3], in test [4], in test [5] and in test [6] was “inactive” throughout. Besides, the Potency entry in test [7] is “inactive”.
On to `O=C(/C=C/c1ccc(O)cc1)N[C@@H](Cc1ccc(O)cc1)C(=O)O`, for which the Potency result in test [1], in test [2], in test [3], in test [4], in test [6] and in test [7] was “inactive” in each case. Also, the Potency in test [5] was 7.36 µM (active).
As to `Nc1nc2c(c(=O)[nH]1)C[C@@H](CCc1ccc(C(=O)N[C@@H](CCC(=O)O)C(=O)O)cc1)CN2`, the Potency in test [1] was 0.0092 µM (active). The Potency result in test [2], in test [3], in test [4], in test [5], in test [6] and in test [7] was “inactive” in each case.
As for `C=CC1(C)CC(OC(=O)/C(C)=C\COC(C)=O)C(C(=C)C(=O)O)C(O)C1C(=C)CO` (centres undefined), the Potency entry in test [1], in test [2], in test [3], in test [4], in test [5] and in test [6] was “inactive” in each case. Further, the Potency entry in test [7] was “inactive”.
On to `CC(=O)OC1C(OC(=O)c2ccccc2)C2C(C)(C)CC(=O)CC2(C)C23CCC(C)(C2)C(O)CC13` (centres undefined), for which the Potency result in test [1], in test [2], in test [3], in test [4], in test [5] and in test [6] was “inactive” in each case.
For the molecule `C=C(C)C(=O)OC1C(OC(C)=O)/C(C=O)=C\CC/C(CO)=C/C2OC(=O)C(=C)C21` (centres undefined), the Potency in test [1] is 1.42 µM (active). In addition, the Potency entry in test [2], in test [3], in test [4], in test [5], in test [6] and in test [7] was “inactive” each time.
For `O=C(O)/C=C/c1cc2c(cc1O[C@@H]1O[C@H](CO)[C@@H](O)[C@H](O)[C@H]1O)OCO2`, the Potency result in test [1], in test [2], in test [3], in test [4], in test [5] and in test [6] was “inactive” throughout. Further, the Potency entry in test [7] was “inactive”.
For `Cn1cc(S(=O)(=O)c2ccc(Cl)cc2)c2cccc(N3CCNCC3)c21`, in test [1], the Potency was 11.5 µM (active). Besides, the Potency entry in test [2], in test [3], in test [4], in test [5] and in test [6] was “inactive” throughout.
Regarding `C[C@@H]1O[C@@H](O[C@H]2[C@@H](OC(=O)[C@]34CCC(C)(C)CC3C3=CCC5[C@@]6(C)C[C@H](O)[C@H](O[C@@H]7O[C@H](C(=O)O)[C@@H](O)[C@H](O)[C@H]7O)[C@@](C)(C(=O)O)C6CC[C@@]5(C)[C@]3(C)CC4)OC[C@H](O)[C@@H]2O)[C@H](O)[C@H](O)[C@H]1O[C@@H]1OC[C@@H](O)[C@H](O)[C@H]1O` (some centres undefined), the activity change, negative = cell killing in test [1] is -16.7% [at 9.23 µM]. Moreover, the Potency entry in test [2] and in test [3] was “inactive” each time. For the same molecule, the activity change, negative = inhibition in test [4] is -6.45% [at 11.6 µM]. Besides, the activity change, negative = thiol reactive in test [5] was 118% [at 11.5 µM]. For the same molecule, in test [6], the activity, negative = inhibition is 0.813% [at 11.6 µM]. Further, the redox activity (% of DA3003) in test [7] is 13% [at 11.5 µM].
For the molecule `CC1=C(C(=O)O)/C(=C\CO[C@@H]2O[C@H](CO)[C@@H](O)[C@H](O)[C@H]2O)C(OC(=O)/C=C/c2ccc(O)cc2)C1` (some centres undefined), the Potency entry in test [1], in test [2], in test [3], in test [4], in test [6] and in test [7] was “inactive” each time. Besides, the Potency in test [5] is 4.62 µM (active).
Consider `C[C@@H]1CCC2C(C)(C)[C@H](O)CC[C@]2(C)[C@@]12Cc1c(O)cc3c(c1O2)CN([C@@H](CCC(=O)O)C(=O)O)C3=O` (some centres undefined), for which the Potency result in test [1], in test [2], in test [3], in test [4], in test [5] and in test [6] was “inactive” each time. The Potency entry in test [7] was “inactive”.
Turning to `CC(=O)OC1C(O)C2C(C)C3=CC(=O)OC3(O)CC2C2(C)CCCC(C)(CO)C12` (centres undefined), the Potency entry in test [1], in test [2], in test [3], in test [4], in test [5] and in test [6] was “inactive” each time. Also, in test [7], the Potency entry is “inactive”.
Consider `C=C(C)C(=O)O[C@H]1C[C@@](C)(O)C(=O)CC(O)/C(C)=C\[C@H]2OC(=O)C(=C)[C@H]12` (some centres undefined), for which the Potency in test [1] is 1.27 µM (active); in test [5] it was 2.93 µM (active). Also, the Potency entry in test [2], in test [3], in test [4], in test [6] and in test [7] was “inactive” each time.
As for `COC(=O)c1c(C)cc(OC(=O)c2c(C)cc(OC)cc2OC)cc1O[C@@H]1O[C@H](CO)[C@@H](O)[C@H](O)[C@H]1O`, the Potency entry in test [1], in test [2], in test [3], in test [4], in test [5] and in test [6] was “inactive” throughout. In addition, in test [7], the Potency was 2.92 µM (active).
On to `Cc1cccc2c1NC(=O)C2(c1ccc(O)cc1)c1ccc(O)cc1`, for which, in test [1], the Potency was 8.17 µM (active). Also, the Potency entry in test [2], in test [3], in test [4], in test [5], in test [6] and in test [7] was “inactive” throughout.
Consider `Nc1ncnc2c1nc(N)n2[C@@H]1O[C@H](CO)[C@@H](O)[C@H]1O`, for which the Potency in test [1] is 0.649 µM (active). Further, the Potency entry in test [2], in test [3], in test [4], in test [5], in test [6] and in test [7] was “inactive” in each case.
On to `C[C@@]12C[C@]3(O)O[C@H](O1)[C@]1(COC(=O)c4ccccc4)[C@H]3C[C@@]12O[C@@H]1O[C@H](CO)[C@@H](O)[C@H](O)[C@H]1O`, for which the Potency entry in test [1], in test [2], in test [3], in test [4], in test [5] and in test [6] was “inactive” in each case. Moreover, the Potency result in test [7] was “inactive”.
In the case of `O=C(O)c1cccc(S(=O)(=O)N2CCc3ccccc3C2)c1`, the Potency result in test [1], in test [2], in test [3], in test [4], in test [5] and in test [6] was “inactive” each time. Moreover, the Potency entry in test [7] was “inactive”.
Regarding `C=C(C)C1CC[C@]2(C(=O)O)CC[C@]3(C(=O)O)[C@H](CCC4[C@@]5(C)CC[C@H](O)C(C)(C)C5CC[C@]43C)C12` (some centres undefined), the Potency result in test [1], in test [2], in test [3], in test [4], in test [5] and in test [6] was “inactive” in each case. Further, the Potency entry in test [7] is “inactive”.
